High-throughput results (PubChem)
HCMV antiviral – blocks human cytomegalovirus replication | HFF cells, HCMV-luciferase reporter, 72 h; stronger effect = lower value | activity change, negative = inhibition, % at 57.5 µM | 410,000 compounds, 4.5% hits | AID 1259415; in the data active = activity change below about -60%; inconclusive = no clear call, values can overlap the other calls; inactive = above about -39%
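Screen run at 2 compound doses on HFFs infected with reporter HCMV, MOI 1 PFU/cell. Luciferase activity from cell lysates at 72 h post infection gave inhibition relative to buffer-only and Salinomycin wells.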
HCV inh – blocks hepatitis C virus | Potency, µM (top dose mostly 41.8 µM), actives largely listed as inhibitors | 340,000 compounds, 3.4% hits | AID 651820 | Huh7.5.1 HCVcc-Cre infection, luciferase reporter, 44 h; active = well fitted inhibition curve with a large enough effect; inconclusive = small, poorly fitted or top-dose-only effect, or another doubt; inactive = no such curve, though single readings can be large or run the other way
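Infectious HCV cell culture screen: compound-treated cells (1,000/well, pre-plated 4 h) are infected with HCVcc-Cre at roughly 0.5 moi and grown 44 h. Infection is quantified by luciferase signal after 15 min substrate incubation at room temperature.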
FMDV antiviral – blocks foot and mouth disease virus | FMDV antiviral cell-based qHTS | Potency, µM (series often up to 57.9 µM), actives largely listed as inhibitors | 410,000 compounds, 1.2% hits | AID 1159524; calls by dose curve; tested in HEK293T cells; note: read-out not given here; nearly all actives have a fitted effect of over 45% in size
Marburg entry inh – inhibitors of Marburg virus binding or cell entry. AID 540276. 300,000 compounds, 1.8% hits. Marburg virus pseudotyped entry inhibition, cell reporter. Potency, µM (series often up to 37.8 µM), most hits filed as inhibitors; calls by dose curve; tested in HEK293 cells
Lassa entry inh – inhibitors of Lassa virus binding or cell entry; AID 540256; Potency, µM (series often up to 37.9 µM), most hits filed as inhibitors; 300,000 compounds, 1.2% hits; Lassa virus pseudotype entry inhibition, cell reporter; calls by dose curve; tested in HEK293 cells; note: nearly all actives have a fitted effect of over 50% in size
Of the large screens only hits and unclear results are named; the others gave an inactive call; ! = a repeat was not active. Hits are enriched below; roughly 7.9% of the tested compounds scored in any of these assays.

CCOc1ccc(-c2nnc(SCC(=O)Nc3ccc4c(c3)c3ccccc3n4CC)n2N)cc1	HCMV antiviral -60.8, HCV inh 3.98µM, Marburg entry inh 11.6µM, Lassa entry inh inconclusive
O=C(C1CCCN(S(=O)(=O)c2cccc3nonc23)C1)N1CCN(c2cccc(Cl)c2)CC1 (configuration not stated)	HCMV antiviral -65!, HCV inh 7.9µM, Marburg entry inh 23µM!
COCCNC(=O)C(=O)Nc1ccc2c(c1)N(S(=O)(=O)c1cccs1)CCC2	HCV inh inconclusive, Marburg entry inh inconclusive, Lassa entry inh 1.8µM
COc1ccc(N=Nc2ccc(CO)cc2)cc1	Marburg entry inh inconclusive, Lassa entry inh 1µM
COc1ccc(NC(=O)COc2cccc(C(F)(F)F)c2)cn1	Marburg entry inh inconclusive
O=C(C1CCCN(S(=O)(=O)c2ccc(Br)s2)C1)N1CCCCCC1 (configuration not stated)	HCV inh inconclusive, FMDV antiviral inconclusive
Cc1ccc(N(CC(=O)N2CCN(c3cccc(Cl)c3)CC2)S(=O)(=O)c2c(C)noc2C)cc1	Marburg entry inh inconclusive, Lassa entry inh inconclusive (no result: HCV inh)
Clc1ccc(COC(Cn2ccnc2)c2ccc(Cl)cc2Cl)cc1 (configuration not stated)	HCV inh inconclusive, FMDV antiviral 32µM!
CC(=O)Nc1ccc(N2C(=O)c3cccc4c(O)ccc(c34)C2=O)cc1	HCMV antiviral inconclusive (no result: Marburg entry inh, Lassa entry inh)
CCN(CC)S(=O)(=O)c1ccc(C(=O)C(C#N)c2ccccn2)cc1 (configuration not stated)	HCMV antiviral inconclusive, HCV inh 10µM (no result: FMDV antiviral)
Cc1c(Cl)cccc1Nc1nc(N)nc(CSc2ncccn2)n1	HCMV antiviral -94
CCCc1nn2c(=O)cc(COC(=O)c3ccc(NC(=O)C4CCCCC4)cc3)nc2s1	none (no result: HCV inh, Marburg entry inh)
O=C(Cn1ccc(NC(=O)OCc2ccccc2)nc1=O)NCCc1c[nH]c2ccccc12	HCV inh 2.8µM (no result: Marburg entry inh, Lassa entry inh)
CCN(CC)CCCNC(=O)c1ccc2c(c1)N(Cc1c(F)cccc1Cl)C(=O)c1ccccc1S2	HCMV antiviral -98, Marburg entry inh 6.3µM, Lassa entry inh inconclusive (no result: HCV inh)
N/C(=N\NS(=O)(=O)c1ccccc1C(F)(F)F)c1ccccn1	none (no result: Marburg entry inh, Lassa entry inh)
COc1ccc(C(=O)Nc2nc3ccccc3c(=O)[nH]2)cc1	Marburg entry inh inconclusive, Lassa entry inh inconclusive
CC1(Cc2cccc(F)c2)C(=O)Nc2ccc(-c3cccnc3)cc21 (configuration not stated)	HCMV antiviral -74.1 (no result: HCV inh, Marburg entry inh, Lassa entry inh)
CN1C(=O)C(=Cc2ccc(OCCN(C)c3ccccn3)cc2)C(=O)N(C)C1=O	none (no result: Marburg entry inh, Lassa entry inh)
COc1ccc(N(CC(=O)Nc2cc([N+](=O)[O-])ccc2C)S(C)(=O)=O)cc1OC	HCMV antiviral inconclusive
C/C(=C\c1ccco1)CN1CCOc2ccc(CN3CCC(Oc4cccnc4)CC3)cc2C1	none (no result: HCMV antiviral, HCV inh, Marburg entry inh, Lassa entry inh)
CCC(=O)NCc1nc(-c2cccc(NC(=O)c3ccc(C)s3)c2)oc1C	none (no result: HCMV antiviral, HCV inh, Marburg entry inh, Lassa entry inh)
CCN(CC)C(=O)Cn1c(=O)n(-c2ccc(OC)cc2OC)c(=O)c2c(C)c(C(=O)N(CC)CC)sc21	none (no result: HCV inh, Marburg entry inh)
Cc1ccsc1/C=C1\C(=O)NC(=S)N(C)C1=O	HCMV antiviral -102, FMDV antiviral 32µM (no result: Marburg entry inh, Lassa entry inh)
CC(=O)Nc1cccc(-c2cc(-c3c(Cl)cccc3Cl)no2)c1	HCV inh inconclusive (no result: Marburg entry inh, Lassa entry inh)
CC1=C(c2ccc(F)cc2)S(=O)(=O)N=C1N1CCC(C(=O)NCCc2cccc(C)c2)CC1	none (no result: HCV inh, Marburg entry inh)
O=C(N/N=C/c1sc(N2CCOCC2)nc1-c1ccccc1)c1ccccc1Cl	HCV inh 8.9µM, Lassa entry inh inconclusive
O=C(Nc1ncccn1)c1cc(-c2ccc(F)cc2)nc2ccccc12	FMDV antiviral 32µM
O=C(Nc1ccccc1)c1nc[nH]c1C(=O)O	Marburg entry inh inconclusive (no result: HCV inh)
CCOc1ccc(C(=O)OCc2cc(=O)n3cc(C)sc3n2)cc1	none (no result: HCV inh, Marburg entry inh)
COc1ccc(NC(=O)CCCOc2cc(=O)n(C)c3ccccc23)c(OC)c1	none (no result: HCV inh)
COc1ccc(CCn2c(-c3ccco3)nc3ccccc3c2=O)cc1OC	HCV inh inconclusive, FMDV antiviral 32µM, Marburg entry inh inconclusive, Lassa entry inh inconclusive
Clc1cccc(C=NC=Nc2cccc(Cl)c2)c1	none (no result: HCMV antiviral, HCV inh, Marburg entry inh, Lassa entry inh)
CC1CCCN(C(=O)c2cccc(S(=O)(=O)N3CCCC3)c2)C1 (configuration not stated)	none (no result: Marburg entry inh, Lassa entry inh)
CC(NC(=O)/C(C#N)=C/c1ccc(Cl)c([N+](=O)[O-])c1)c1ccccc1 (configuration not stated)	HCMV antiviral -100, HCV inh 35µM, FMDV antiviral 32µM, Marburg entry inh inconclusive, Lassa entry inh inconclusive
N#Cc1c(-c2cccnc2)cc(-c2ccccc2)nc1N	none (no result: Marburg entry inh, Lassa entry inh)
C=CCN1c2ccccc2Sc2cnccc21	HCMV antiviral -68, FMDV antiviral inconclusive (no result: HCV inh, Marburg entry inh, Lassa entry inh)
Cc1ccc(NC(=O)Cc2ccc(Cl)c(Cl)c2)cc1S(=O)(=O)N(C)C	HCMV antiviral -61, HCV inh inconclusive, FMDV antiviral 22µM, Marburg entry inh inconclusive, Lassa entry inh 13µM
COc1ccc(N2CCN(c3nc(NC(C)(C)C)nc(N4CCCCC4)n3)CC2)cc1	HCV inh inconclusive, FMDV antiviral inconclusive, Marburg entry inh inconclusive, Lassa entry inh inconclusive
Cc1cc(C)c2nc(SC3CCOC3=O)cc(C)c2c1 (configuration not stated)	none
CC(C)(C)OC(=O)/C=C/[C@@H]1Cc2ccccc2N1	none (no result: HCV inh, FMDV antiviral, Marburg entry inh, Lassa entry inh)
CCN(CC)C(=O)Cn1c(=O)n(Cc2ccc(C(=O)NCc3ccc(C)cc3)cc2)c(=O)c2ccccc21	none (no result: HCV inh)
Cc1cnc(NC(=O)c2cc3ccccc3o2)s1	Marburg entry inh 13µM
CCN1CCN(CCCNC(=O)C2CCCN(c3nc4c(C)cc(C)cc4s3)C2)CC1 (configuration not stated)	HCV inh 10µM (no result: Marburg entry inh, Lassa entry inh)
CCCOc1ccc(CNC(=O)CN2C(=O)c3cccnc3Oc3ccc(C)cc32)cc1	HCMV antiviral inconclusive, Lassa entry inh inconclusive (no result: HCV inh, Marburg entry inh)
COc1ccc(-c2cnc(C)o2)cc1S(=O)(=O)Nc1ccc(F)cc1F	none (no result: HCV inh, Marburg entry inh)
C=C(C)COc1ccc(-c2[nH]ncc2-c2ccc(OC)c(OC)c2)c(O)c1	HCMV antiviral inconclusive, HCV inh 2µM, FMDV antiviral inconclusive, Marburg entry inh 1.6µM, Lassa entry inh 1.3µM
CCc1ccc(Nc2ncc3c(n2)CC(C)CC3=O)cc1 (configuration not stated)	Marburg entry inh inconclusive, Lassa entry inh inconclusive
O=C(N/N=C/c1sc2ccccc2c1O)c1ccccc1	HCV inh 4.5µM, Marburg entry inh inconclusive, Lassa entry inh inconclusive (no result: HCMV antiviral)
COc1ccc(N(CC(=O)N2CCN(c3cccc(Cl)c3)CC2)S(=O)(=O)c2c(C)noc2C)cc1	HCMV antiviral -67!, HCV inh inconclusive, Lassa entry inh inconclusive
CCn1c(Sc2ccc([N+](=O)[O-])cn2)nnc1-c1ccco1	HCMV antiviral -86, HCV inh inconclusive, FMDV antiviral inconclusive, Marburg entry inh inconclusive, Lassa entry inh inconclusive
COc1ccc(N(CC(=O)N2CCN(c3ccc(Cl)cc3)CC2)S(=O)(=O)c2c(C)noc2C)cc1	HCV inh 11µM, FMDV antiviral inconclusive (no result: Marburg entry inh, Lassa entry inh)
CSc1nc(C)cc(OCC(=O)N/N=C/c2ccccc2O)n1	HCMV antiviral inconclusive, HCV inh 6.3µM, FMDV antiviral inconclusive, Marburg entry inh 2.8µM, Lassa entry inh inconclusive
Cc1n[nH]c(=O)c2c(NC(=O)CSc3ccc(Br)cc3)oc(C)c12	none
